From PubChem BioAssay (Tox21)
Records with an inconclusive call do not appear. Unmarked numbers belong to inactive results. Calls of active or inactive are those of the source. The call rests on the fitted dose curve; in most records, active means well fitted cell-killing curve with a large enough effect in the repeat runs; inconclusive means weak or mixed curves, or effect the other way; inactive means flat fitted curve, though single readings scatter.

Experiment: cAMP Responsive Elements (CRE) small molecule antagonists, cell-based qHTS assay: qHTS cell viability counter screen (AID 2060913); further: nearly all actives have a fitted effect of over 40% in size
Settings: CRE-bla HEK293T viability, CellTiter-Glo luminescence, 5 h; series mostly up to 92.4 µM; viability change, negative = cytotoxic: at the top concentration
How it was run: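 Cytotoxicity counter screen multiplexed with the CRE-bla antagonist read: HEK293T cells in DMEM with dialyzed FBS and 25 mM HEPES were treated 3 hrs under 0.25 uM final NKH477, then viability measured by CellTiter-Glo luminescence.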
On the % scale 0 is the no-effect control and ±100 the full control effect.

| Compound | viability change, negative = cytotoxic | Potency |
| --- | --- | --- |
| OCCN1CCN(CCO)CC1 | -0.69% |  |
| Cc1cc(C(C#N)c2ccc(Cl)cc2)c(Cl)cc1NC(=O)c1cc(I)cc(I)c1O (stereo not given) | -7.68% [at 42.5 µM] |  |
| Cc1ccc(N)cc1S(=O)(=O)O | -6.59% |  |
| NS(=O)(=O)c1cc2c(cc1Cl)NCNS2(=O)=O |  | inactive |
| NS(=O)(=O)c1cc2c(cc1Cl)NC=NS2(=O)=O |  | inactive |
| N#CCN(CC#N)CCN(CC#N)CC#N | -0.139% |  |
| C=CCN1C[C@H](C(=O)N(CCCN(C)C)C(=O)NCC)C[C@@H]2c3cccc4[nH]cc(c34)C[C@H]21 | -0.554% [at 42.5 µM] |  |
| CCCCCC[C@@H](O)C/C=C\CCCCCCCC(=O)O | 1% |  |
| CC(=O)N(CC(O)CO)c1c(I)c(C(=O)NCCO)c(I)c(C(=O)NCC(O)CO)c1I (stereo not given) | -4.75% [at 42.5 µM] |  |
| CC(C)CCOC(=O)/C=C/c1ccccc1 | 1.06% |  |
| CC1(C)OC[C@@H]2O[C@@]3(C(=O)O)OC(C)(C)O[C@H]3[C@@H]2O1 |  | inactive |
| CCOC(=O)N1CCC(n2c(=O)[nH]c3cc(Cl)ccc32)CC1 | -6.31% [at 42.5 µM] |  |
| CNC[C@H](O)[C@@H](O)[C@H](O)[C@H](O)CO |  | inactive |
| CC(CC=O)CC(C)(C)C (stereo not given) | 11.3% |  |
| CCCCCCCCCCCCOC(C)=O | 2.82% |  |
| CCCCC(CC)COC(=O)CC#N (stereo not given) | -1.7% |  |
| CCCCCCCCCCCCCCCCCC#N | 4.04% |  |
| NCCNCCN |  | inactive |
| ON(Cc1ccccc1)Cc1ccccc1 | 5.6% |  |
| CO[C@H]1C=CO[C@@]2(C)Oc3c(C)c(O)c4c(O)c(c(/C=N/N5CCN(C)CC5)c(O)c4c3C2=O)NC(=O)/C(C)=C\C=C[C@H](C)[C@H](O)[C@@H](C)[C@@H](O)[C@@H](C)[C@H](OC(C)=O)[C@@H]1C |  | inactive |

| Compound | viability change, negative = cytotoxic | Potency |
| --- | --- | --- |
| C[C@H](CCC(=O)O)[C@H]1CC[C@H]2[C@@H]3[C@H](O)C[C@@H]4C[C@H](O)CC[C@]4(C)[C@H]3CC[C@]12C | -14.8% |  |
| CCCCCCCCCCCC(=O)OCC(C)OC(=O)CCCCC(=O)O (stereo not given) | 10.7% [at 42.5 µM] |  |
| C/C=C(\C)C(=O)OCCC(C)CCC=C(C)C (stereo not given) | -3.33% |  |
| CC1(C)C2=CCCC(C)(C)[C@]23CC[C@H]1C3 | -0.495% |  |
| CCOC(=O)OCC | 4.53% |  |
| CC1=CCC(C(C)C)C=C1 (stereo not given) | -1.38% |  |
| CC1=CC[C@H](C(C)C)C=C1 | -0.043% |  |
| CCCCN1C[C@H](O)[C@@H](O)[C@H](O)[C@H]1CO | -0.927% [at 42.5 µM] |  |
| O=[N+]([O-])c1ccc(Nc2ccc(Nc3ccccc3)c(S(=O)(=O)O)c2)c([N+](=O)[O-])c1 | -8.1% |  |
| CC(=O)CC/C=C(\C)CCC=C(C)C |  | inactive |
| CC[N+](CC)(CC(=O)Nc1c(C)cccc1C)Cc1ccccc1 (tested in a mixture with another compound) | -0.503% [at 42.5 µM] |  |
| N=C(N)N | -1.53% [at 42.5 µM] |  |
| Cc1cccc(C)c1NC(=O)C(C)N (stereo not given) | -1.14% [at 42.5 µM] |  |
| CC/C=C\CCOC(=O)C(C)C | -6.04% |  |
| CCNS(=O)(=O)c1ccc(C)cc1 | 5.33% |  |
| NC(=O)CC[C@@H](N)C(=O)O | -0.24% [at 42.5 µM] |  |
| c1ccc2c(c1)ccc1ncccc12 |  | inactive |
| O=S(O)O | 17.7% [at 18.9 µM] |  |
| CCCCCOC(=O)CCC | 0.151% |  |
| O=C(c1ccccc1)c1cc(Cl)ccc1O | -19.6% |  |

Experiment: cAMP Responsive Elements (CRE) small molecule agonists, cell-based qHTS assay: qHTS cell viability counter screen (AID 2060914);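 further: viability read after 3 h of compound exposure; nearly all actives have a fitted effect of over 50% in size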
Settings: CRE-bla HEK293T viability, CellTiter-Glo luminescence, 5 h; series mostly up to 92.4 µM; activity change, negative = cytotoxicity: at the top concentration
How it was run: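 CRE-bla HEK293T cells in 10% dialyzed FBS medium were exposed to compounds for 3 h at 37C after 18 h plating. CellTiter-Glo was then added in the same wells, and luminescence was read after 30 min at room temperature.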

| Compound | activity change, negative = cytotoxicity | Potency |
| --- | --- | --- |
| OCCN1CCN(CCO)CC1 | 4.31% |  |
| Cc1cc(C(C#N)c2ccc(Cl)cc2)c(Cl)cc1NC(=O)c1cc(I)cc(I)c1O (stereo not given) | -10.3% [at 42.5 µM] |  |
| Cc1ccc(N)cc1S(=O)(=O)O | -0.896% |  |
| NS(=O)(=O)c1cc2c(cc1Cl)NCNS2(=O)=O |  | inactive |
| NS(=O)(=O)c1cc2c(cc1Cl)NC=NS2(=O)=O |  | inactive |
| N#CCN(CC#N)CCN(CC#N)CC#N | -0.376% |  |
| C=CCN1C[C@H](C(=O)N(CCCN(C)C)C(=O)NCC)C[C@@H]2c3cccc4[nH]cc(c34)C[C@H]21 | -8.76% [at 42.5 µM] |  |
| CCCCCC[C@@H](O)C/C=C\CCCCCCCC(=O)O | 7.06% |  |
| CC(=O)N(CC(O)CO)c1c(I)c(C(=O)NCCO)c(I)c(C(=O)NCC(O)CO)c1I (stereo not given) | -7.59% [at 42.5 µM] |  |
| CC(C)CCOC(=O)/C=C/c1ccccc1 | 5.08% |  |
| CC1(C)OC[C@@H]2O[C@@]3(C(=O)O)OC(C)(C)O[C@H]3[C@@H]2O1 |  | inactive |
| CCOC(=O)N1CCC(n2c(=O)[nH]c3cc(Cl)ccc32)CC1 | -12.5% [at 42.5 µM] |  |
| CNC[C@H](O)[C@@H](O)[C@H](O)[C@H](O)CO |  | inactive |
| CC(CC=O)CC(C)(C)C (stereo not given) | 0.937% |  |
| CCCCCCCCCCCCOC(C)=O | 6.56% |  |
| CCCCC(CC)COC(=O)CC#N (stereo not given) | 1.78% |  |
| CCCCCCCCCCCCCCCCCC#N | -23.8% |  |
| NCCNCCN | -18.6% |  |
| ON(Cc1ccccc1)Cc1ccccc1 | -12.5% |  |
| CO[C@H]1C=CO[C@@]2(C)Oc3c(C)c(O)c4c(O)c(c(/C=N/N5CCN(C)CC5)c(O)c4c3C2=O)NC(=O)/C(C)=C\C=C[C@H](C)[C@H](O)[C@@H](C)[C@@H](O)[C@@H](C)[C@H](OC(C)=O)[C@@H]1C |  | inactive |

| Compound | activity change, negative = cytotoxicity | Potency |
| --- | --- | --- |
| C[C@H](CCC(=O)O)[C@H]1CC[C@H]2[C@@H]3[C@H](O)C[C@@H]4C[C@H](O)CC[C@]4(C)[C@H]3CC[C@]12C | 6.3% |  |
| CCCCCCCCCCCC(=O)OCC(C)OC(=O)CCCCC(=O)O (stereo not given) | 3.17% [at 42.5 µM] |  |
| C/C=C(\C)C(=O)OCCC(C)CCC=C(C)C (stereo not given) | 7.4% |  |
| CC1(C)C2=CCCC(C)(C)[C@]23CC[C@H]1C3 | -21.3% |  |
| CCOC(=O)OCC | -2.6% |  |
| CC1=CCC(C(C)C)C=C1 (stereo not given) | -7.52% |  |
| CC1=CC[C@H](C(C)C)C=C1 | -9.59% |  |
| CCCCN1C[C@H](O)[C@@H](O)[C@H](O)[C@H]1CO | -13.4% [at 42.5 µM] |  |
| O=[N+]([O-])c1ccc(Nc2ccc(Nc3ccccc3)c(S(=O)(=O)O)c2)c([N+](=O)[O-])c1 | 7.39% |  |
| CC(=O)CC/C=C(\C)CCC=C(C)C |  | inactive |
| CC[N+](CC)(CC(=O)Nc1c(C)cccc1C)Cc1ccccc1 (tested in a mixture with another compound) | 11.3% [at 42.5 µM] |  |
| N=C(N)N | -0.189% [at 42.5 µM] |  |
| Cc1cccc(C)c1NC(=O)C(C)N (stereo not given) | -5.66% [at 42.5 µM] |  |
| CC/C=C\CCOC(=O)C(C)C | 1.65% |  |
| CCNS(=O)(=O)c1ccc(C)cc1 | -5.54% |  |
| NC(=O)CC[C@@H](N)C(=O)O | -6.07% [at 42.5 µM] |  |
| c1ccc2c(c1)ccc1ncccc12 |  | inactive |
| O=S(O)O | 3.71% [at 18.9 µM] |  |
| CCCCCOC(=O)CCC | -1.86% |  |
| O=C(c1ccccc1)c1cc(Cl)ccc1O | -2.24% |  |
